# Assay results from paper PMC11006913.
# Assays:
# Experiment in all cases: PBM; 200 nM protein, PBS
# Settings in all cases: dsDNA, one strand shown
# [1] = target: ALX3 (Homo sapiens, UniProt O95076 139-225)
# [2] = target: ALX3 (Homo sapiens, UniProt O95076 139-225, N203S)
# [3] = target: PROP1 (Homo sapiens, UniProt O75360 56-141)
# [4] = target: PROP1 (Homo sapiens, UniProt O75360 56-141, R99H)
# [5] = target: T1, PAX4 (Homo sapiens, UniProt O43316 9-242, F177Y)
# T1 sequence: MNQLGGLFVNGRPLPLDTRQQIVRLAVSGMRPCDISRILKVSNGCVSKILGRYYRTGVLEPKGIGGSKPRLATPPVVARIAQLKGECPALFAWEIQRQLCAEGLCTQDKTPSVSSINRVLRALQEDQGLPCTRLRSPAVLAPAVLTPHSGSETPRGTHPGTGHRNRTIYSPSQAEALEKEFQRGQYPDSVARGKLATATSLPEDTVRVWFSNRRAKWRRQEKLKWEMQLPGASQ
# [6] = target: PROP1 (Homo sapiens, UniProt O75360 56-141, F88S)
# PROP1 (Homo sapiens, UniProt O75360 56-141, F88S), sequence (O75360 56-141 F88S): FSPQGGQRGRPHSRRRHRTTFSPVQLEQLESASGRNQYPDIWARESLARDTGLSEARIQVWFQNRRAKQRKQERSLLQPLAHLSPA
# [7] = target: VAX1 (Homo sapiens, UniProt Q5SQQ9 86-172)
# VAX1 (Homo sapiens, UniProt Q5SQQ9 86-172), sequence (Q5SQQ9 86-172): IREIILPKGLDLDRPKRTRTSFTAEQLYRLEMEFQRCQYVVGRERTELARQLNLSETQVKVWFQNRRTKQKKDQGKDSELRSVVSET
# [8] = target: VAX1 (Homo sapiens, UniProt Q5SQQ9 86-172, T142I)
# VAX1 (Homo sapiens, UniProt Q5SQQ9 86-172, T142I), sequence (Q5SQQ9 86-172 T142I): as the sequence (Q5SQQ9 86-172) above, with T57I counted along it
# [9] = target: VAX1 (Homo sapiens, UniProt Q5SQQ9 86-172, K157R)
# VAX1 (Homo sapiens, UniProt Q5SQQ9 86-172, K157R), sequence (Q5SQQ9 86-172 K157R): as the sequence (Q5SQQ9 86-172) above, with K72R counted along it
# [10] = target: T2, NKX2-4 (Homo sapiens, UniProt Q9H2Z4 175-261, R246Q)
# T2 sequence: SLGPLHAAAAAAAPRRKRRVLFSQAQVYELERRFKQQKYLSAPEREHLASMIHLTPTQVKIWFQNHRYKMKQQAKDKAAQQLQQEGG
# ALX3 (Homo sapiens, UniProt O95076 139-225), sequence (O95076 139-225): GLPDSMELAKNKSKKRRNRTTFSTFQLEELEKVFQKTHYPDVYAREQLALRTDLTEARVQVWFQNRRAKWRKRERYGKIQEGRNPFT
# PROP1 (Homo sapiens, UniProt O75360 56-141), sequence (O75360 56-141): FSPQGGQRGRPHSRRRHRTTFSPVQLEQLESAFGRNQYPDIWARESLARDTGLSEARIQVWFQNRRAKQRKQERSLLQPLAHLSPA
# PROP1 (Homo sapiens, UniProt O75360 56-141, R99H), sequence (O75360 56-141 R99H): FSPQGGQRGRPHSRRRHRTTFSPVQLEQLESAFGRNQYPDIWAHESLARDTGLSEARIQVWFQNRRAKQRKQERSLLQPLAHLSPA
# ALX3 (Homo sapiens, UniProt O95076 139-225, N203S), sequence (O95076 139-225 N203S): as the sequence (O95076 139-225) above, with N65S counted along it
sequence,measurement,setting,value
GGTTGTTA,binding signal,[1],"9.57 upbm affinity estimate (log intensity, higher = more binding, comparable within an allelic series)"
same,binding signal,[2],"8.28 upbm affinity estimate (log intensity, higher = more binding, comparable within an allelic series)"
ATAGAAAA,binding signal,[1],"8.94 upbm affinity estimate (log intensity, higher = more binding, comparable within an allelic series)"
GACGACAA,binding signal,[3],"7.4 upbm affinity estimate (log intensity, higher = more binding, comparable within an allelic series)"
TAATACTA,binding signal,[1],"10.2 upbm affinity estimate (log intensity, higher = more binding, comparable within an allelic series)"
AATTCCGA,binding signal,[3],"8.08 upbm affinity estimate (log intensity, higher = more binding, comparable within an allelic series)"
same,binding signal,[4],"7.85 upbm affinity estimate (log intensity, higher = more binding, comparable within an allelic series)"
AATAGTCC,binding signal,[3],"8.13 upbm affinity estimate (log intensity, higher = more binding, comparable within an allelic series)"
ATAACATA,binding signal,[1],"9.54 upbm affinity estimate (log intensity, higher = more binding, comparable within an allelic series)"
CATATTGA,binding signal,[1],"9.37 upbm affinity estimate (log intensity, higher = more binding, comparable within an allelic series)"
CCAAACAA,binding signal,[1],"8.78 upbm affinity estimate (log intensity, higher = more binding, comparable within an allelic series)"
TAAAAGTA,binding signal,[1],"9.06 upbm affinity estimate (log intensity, higher = more binding, comparable within an allelic series)"
ATTATGTG,binding signal,[5],"10.9 upbm affinity estimate (log intensity, higher = more binding, comparable within an allelic series)"
TGAGATAA,binding signal,[1],"9.8 upbm affinity estimate (log intensity, higher = more binding, comparable within an allelic series)"
ACCGAGAG,binding signal,[3],"6.71 upbm affinity estimate (log intensity, higher = more binding, comparable within an allelic series)"
same,binding signal,[4],"6.74 upbm affinity estimate (log intensity, higher = more binding, comparable within an allelic series)"
same,binding signal,[6],"6.73 upbm affinity estimate (log intensity, higher = more binding, comparable within an allelic series)"
ATCATATA,binding signal,[5],"10.6 upbm affinity estimate (log intensity, higher = more binding, comparable within an allelic series)"
TGTAGTAA,binding signal,[3],"8.45 upbm affinity estimate (log intensity, higher = more binding, comparable within an allelic series)"
same,binding signal,[4],"8 upbm affinity estimate (log intensity, higher = more binding, comparable within an allelic series)"
AATACTAC,binding signal,[3],"7.84 upbm affinity estimate (log intensity, higher = more binding, comparable within an allelic series)"
AACAATCC,binding signal,[3],"7.92 upbm affinity estimate (log intensity, higher = more binding, comparable within an allelic series)"
ATTGTGAG,binding signal,[3],"8.01 upbm affinity estimate (log intensity, higher = more binding, comparable within an allelic series)"
CCCGACAC,binding signal,[3],"6.59 upbm affinity estimate (log intensity, higher = more binding, comparable within an allelic series)"
same,binding signal,[4],"6.79 upbm affinity estimate (log intensity, higher = more binding, comparable within an allelic series)"
same,binding signal,[7],"6.71 upbm affinity estimate (log intensity, higher = more binding, comparable within an allelic series)"
same,binding signal,[6],"6.7 upbm affinity estimate (log intensity, higher = more binding, comparable within an allelic series)"
same,binding signal,[8],"6.92 upbm affinity estimate (log intensity, higher = more binding, comparable within an allelic series)"
same,binding signal,[9],"6.92 upbm affinity estimate (log intensity, higher = more binding, comparable within an allelic series)"
TTACTCAA,binding signal,[3],"8.57 upbm affinity estimate (log intensity, higher = more binding, comparable within an allelic series)"
same,binding signal,[4],"7.91 upbm affinity estimate (log intensity, higher = more binding, comparable within an allelic series)"
same,binding signal,[7],"9.78 upbm affinity estimate (log intensity, higher = more binding, comparable within an allelic series)"
same,binding signal,[6],"7.39 upbm affinity estimate (log intensity, higher = more binding, comparable within an allelic series)"
same,binding signal,[8],"9.49 upbm affinity estimate (log intensity, higher = more binding, comparable within an allelic series)"
same,binding signal,[9],"9.35 upbm affinity estimate (log intensity, higher = more binding, comparable within an allelic series)"
ATCAAGTA,binding signal,[10],"12.9 upbm affinity estimate (log intensity, higher = more binding, comparable within an allelic series)"
TCCTTAGA,binding signal,[1],"8.33 upbm affinity estimate (log intensity, higher = more binding, comparable within an allelic series)"
AAGAATAT,binding signal,[3],"8.06 upbm affinity estimate (log intensity, higher = more binding, comparable within an allelic series)"
AGTTAGAG,binding signal,[3],"7.87 upbm affinity estimate (log intensity, higher = more binding, comparable within an allelic series)"
GCCATGGC,binding signal,[3],"6.94 upbm affinity estimate (log intensity, higher = more binding, comparable within an allelic series)"
same,binding signal,[4],"6.8 upbm affinity estimate (log intensity, higher = more binding, comparable within an allelic series)"
same,binding signal,[6],"6.74 upbm affinity estimate (log intensity, higher = more binding, comparable within an allelic series)"
CGCGAACC,binding signal,[3],"6.6 upbm affinity estimate (log intensity, higher = more binding, comparable within an allelic series)"
same,binding signal,[4],"6.67 upbm affinity estimate (log intensity, higher = more binding, comparable within an allelic series)"
same,binding signal,[6],"6.71 upbm affinity estimate (log intensity, higher = more binding, comparable within an allelic series)"
GCCTGCGA,binding signal,[3],"6.74 upbm affinity estimate (log intensity, higher = more binding, comparable within an allelic series)"
same,binding signal,[4],"6.64 upbm affinity estimate (log intensity, higher = more binding, comparable within an allelic series)"
same,binding signal,[6],"6.59 upbm affinity estimate (log intensity, higher = more binding, comparable within an allelic series)"
GTCAGGAC,binding signal,[3],"6.88 upbm affinity estimate (log intensity, higher = more binding, comparable within an allelic series)"
same,binding signal,[4],"6.96 upbm affinity estimate (log intensity, higher = more binding, comparable within an allelic series)"
same,binding signal,[6],"6.86 upbm affinity estimate (log intensity, higher = more binding, comparable within an allelic series)"
CCGGGCTA,binding signal,[3],"6.87 upbm affinity estimate (log intensity, higher = more binding, comparable within an allelic series)"
same,binding signal,[4],"6.89 upbm affinity estimate (log intensity, higher = more binding, comparable within an allelic series)"
same,binding signal,[6],"6.52 upbm affinity estimate (log intensity, higher = more binding, comparable within an allelic series)"
CACGACGA,binding signal,[3],"6.69 upbm affinity estimate (log intensity, higher = more binding, comparable within an allelic series)"
same,binding signal,[4],"6.8 upbm affinity estimate (log intensity, higher = more binding, comparable within an allelic series)"
same,binding signal,[6],"6.95 upbm affinity estimate (log intensity, higher = more binding, comparable within an allelic series)"
AGTCTGCG,binding signal,[3],"6.67 upbm affinity estimate (log intensity, higher = more binding, comparable within an allelic series)"
same,binding signal,[4],"6.73 upbm affinity estimate (log intensity, higher = more binding, comparable within an allelic series)"
same,binding signal,[6],"6.68 upbm affinity estimate (log intensity, higher = more binding, comparable within an allelic series)"
ATCACTAA,binding signal,[3],"8.89 upbm affinity estimate (log intensity, higher = more binding, comparable within an allelic series)"
same,binding signal,[4],"8.2 upbm affinity estimate (log intensity, higher = more binding, comparable within an allelic series)"
same,binding signal,[6],"7.19 upbm affinity estimate (log intensity, higher = more binding, comparable within an allelic series)"
CCGACCGG,binding signal,[3],"6.54 upbm affinity estimate (log intensity, higher = more binding, comparable within an allelic series)"
same,binding signal,[4],"6.6 upbm affinity estimate (log intensity, higher = more binding, comparable within an allelic series)"
same,binding signal,[6],"6.35 upbm affinity estimate (log intensity, higher = more binding, comparable within an allelic series)"
GGTGCACC,binding signal,[3],"6.54 upbm affinity estimate (log intensity, higher = more binding, comparable within an allelic series)"
same,binding signal,[4],"6.58 upbm affinity estimate (log intensity, higher = more binding, comparable within an allelic series)"
same,binding signal,[6],"6.7 upbm affinity estimate (log intensity, higher = more binding, comparable within an allelic series)"
